In all, about 5,500 compounds went through this assay and about 2,000 (36%) were called active. Another 18% or so got no clear call; they are omitted. Cut-off read from the data, not from the text of the source: active = normalized growth mostly below about 0.91 (no sharp cut-off); inconclusive = no clear call, values can overlap the other calls; inactive = mostly above about 0.92. This is one part of the list.
Experiment: chemical genetic growth profiling, strain panel (AID 1159580);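 note: tested at 20 µM; growth read once vehicle control cultures reached saturation at 30 °C; 1 = growth at the plate median or of vehicle wells; lower values mean less growth of the strain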
Settings: S. cerevisiae deletion strains, growth OD

Measured: normalized growth

CC(=O)/C(=C\c1ccccc1)CC(=O)O
inactive: locus YAL021C, strain ccr4, active compounds read low 1 | locus YAL026C, strain drs2, active compounds read low 0.995 | locus YAL030W, strain snc1, active compounds read low 1 | locus YBL061C, strain skt5, active compounds read low 1 | locus YBR009C, strain hhf1, active compounds read low 0.986 | locus YBR023C, strain chs3, active compounds read low 1 | locus YBR171W, strain sec66, active compounds read low 0.992 | locus YBR231C, strain swc5, active compounds read low 0.982 | locus YBR279W, strain paf1, active compounds read low 0.999 | locus YCL011C, strain gbp2, active compounds read low 0.988 | locus YCL016C, strain dcc1, active compounds read low 0.991 | locus YCL061C, strain MRC1, active compounds read low 0.994 | locus YCL069W, strain vba3, active compounds read low 0.997 | locus YCR088W, strain abp1, active compounds read low 0.998 | locus YDL005C, strain med2, active compounds read low 0.998 | locus YDL040C, strain nat1, active compounds read low 0.985 | locus YDR001C, strain nth1, active compounds read low 0.992 | locus YDR069C, strain doa4, active compounds read low 0.982 | locus YDR137W, strain rgp1, active compounds read low 1.01 | locus YDR159W, strain sac3, active compounds read low 0.97 | locus YDR195W, strain ref2 0.948 | locus YDR297W, strain sur2, active compounds read low 0.994 | locus YDR334W, strain swr1, active compounds read low 0.996 | locus YDR335W, strain msn5, active compounds read low 0.996 | locus YDR392W, strain spt3, active compounds read low 0.775 | locus YEL003W, strain gim4, active compounds read low 0.992 | locus YEL037C, strain rad23, active compounds read low 0.997 | locus YEL061C, strain CIN8 (second series), active compounds read low 0.989 | locus YER015W, strain faa2, active compounds read low 0.996 | locus YER016W, strain bim1, active compounds read low 0.993 | locus YER111C, strain swi4, active compounds read low 0.992 | locus YER155C, strain BEM2 (second series), active compounds read low 0.923 | locus YFR010W, strain ubp6, active compounds read low 0.994 | locus YGL167C, strain pmr1, active compounds read low 0.993 | locus YGL173C, strain kem1, active compounds read low 0.991 | locus YGL227W, strain vid30, active compounds read low 0.991 | locus YGL240W, strain doc1, active compounds read low 0.978 | locus YGL253W, strain hxk2, active compounds read low 0.984 | locus YHR013C, strain ard1, active compounds read low 0.956 | locus YHR027C, strain rpn1, active compounds read low 0.996 | locus YHR030C, strain SLT2, active compounds read low 0.976 | locus YHR079C, strain IRE1, active compounds read low 0.954 | locus YHR142W, strain chs7, active compounds read low 1.01 | locus YJL092W, strain hpr5, active compounds read low 0.991 | locus YJL095W, strain BCK1 (second series), active compounds read low 0.992 | locus YJL095W, strain BCK1, active compounds read low 0.967 | locus YJL115W, strain asf1, active compounds read low 0.993 | locus YJL129C, strain trk1, active compounds read low 0.984 | locus YJL154C, strain vps35, active compounds read low 1 | locus YJL164C, strain tpk1, active compounds read low 1 | locus YJL166W, strain qcr8, active compounds read low 0.976 | locus YJL187C, strain SWE1, active compounds read low 0.997 | locus YJR066W, strain TOR1, active compounds read low 0.899 | locus YKL160W, strain elf1, active compounds read low 1.01 | locus YKR026C, strain gcn3, active compounds read low 0.986 | locus YKR091W, strain srl3, active compounds read low 0.999 | locus YLL001W, strain dnm1, active compounds read low 0.98 | locus YLL026W, active compounds read low 0.991 | locus YLL041C, strain sdh2, active compounds read low 1 | locus YLR027C, strain aat2, active compounds read low 0.997 | locus YLR113W, strain HOG1, active compounds read low 0.972 | locus YLR221C, strain rsa3, active compounds read low 1 | locus YLR258W, strain gsy2, active compounds read low 0.992 | locus YLR262C, strain YPT6 (second series), active compounds read low 1.02 | locus YLR320W, strain mms22, active compounds read low 0.971 | locus YLR342W, strain FKS1, active compounds read low 0.993 | locus YLR357W, strain rsc2, active compounds read low 0.957 | locus YLR370C, strain arc18, active compounds read low 0.998 | locus YLR384C, strain iki3, active compounds read low 0.992 | locus YML120C, strain ndi1, active compounds read low 1.01 | locus YMR058W, strain fet3, active compounds read low 0.992 | locus YMR125W, strain sto1, active compounds read low 0.955 | locus YMR129W, active compounds read low 0.988 | locus YMR205C, strain PFK2, active compounds read low 0.967 | locus YMR231W, strain pep5, active compounds read low 0.995 | locus YNL071W, strain lat1, active compounds read low 0.995 | locus YNL183C, strain NPR1, active compounds read low 0.927 | locus YNL209W, strain ssb2, active compounds read low 1 | locus YNL248C, strain rpa49, active compounds read low 0.982 | locus YNL322C, strain KRE1 (second series), active compounds read low 0.991 | locus YNR049C, strain mso1, active compounds read low 0.998 | locus YOR001W, strain rrp6, active compounds read low 1 | locus YOR070C, strain gyp1, active compounds read low 0.995 | locus YOR080W, strain dia2, active compounds read low 0.99 | locus YOR083W, strain WHI5, active compounds read low 1.02 | locus YOR106W, strain vam3, active compounds read low 1.01 | locus YOR231W, strain MKK1, active compounds read low 0.969 | locus YOR265W, strain rbl2, active compounds read low 0.993 | locus YOR270C, strain vph1, active compounds read low 0.98 | locus YOR290C, strain snf2, active compounds read low 0.981 | locus YPL051W, strain arl3, active compounds read low 1.01 | locus YPL078C, strain atp4, active compounds read low 1.01 | locus YPL106C, strain sse1, active compounds read low 0.997 | locus YPL240C, strain hsp82, active compounds read low 0.987 | locus YPL256C, strain CLN2, active compounds read low 0.968

O=C(O)/C=C/c1cnc[nH]1
inactive: locus YAL040C, strain CLN3, active compounds read low 1.01 | locus YCL061C, strain MRC1 (second series), active compounds read low 1.01 | locus YDR150W, strain NUM1, active compounds read low 1.02 | locus YDR363W, strain ESC2, active compounds read low 1.03 | locus YER002W, strain NOP16, active compounds read low 1 | locus YJR075W, strain HOC1, active compounds read low 1.02 | locus YMR263W, strain SAP30, active compounds read low 1.01 | locus YMR307W, strain GAS1, active compounds read low 1.01 | locus YNL128W, strain TEP1, active compounds read low 1.01 | locus YNL153C, strain GIM3, active compounds read low 1.03 | locus YNL175C, strain NOP13, active compounds read low 0.997 | locus YNL197C, strain WHI3, active compounds read low 0.994 | locus YNL224C, strain SQS1, active compounds read low 0.984 | locus YNL322C, strain KRE1, active compounds read low 1.03 | locus YOR083W, strain WHI5 (second series), active compounds read low 1.01 | locus YPL241C, strain CIN2, active compounds read low 1.01

Reference: PubChem BioAssay AID1159580 (chemical genetic matrix, 2015)
